Experimental data as given in PubChem BioAssay (Tox21).
Records with an inconclusive call do not appear. Values without a mark were called inactive. Calls of active or inactive are those of the source. The call rests on the fitted dose curve.

What follows are compounds tested against Progesterone receptor (Homo sapiens) (UniProt P06401) (assay: qHTS assay to identify small molecule agonists of the progesterone receptor (PR) signaling pathway (AID 1346784; further: nearly all actives have a fitted effect of over 30% in size)). Settings: PR-UAS-bla HEK293T, beta-lactamase FRET ratio, 16 h; series mostly up to 92.4 µM.
Progesterone receptor (Homo sapiens), sequence (P06401 whole entry, looked up): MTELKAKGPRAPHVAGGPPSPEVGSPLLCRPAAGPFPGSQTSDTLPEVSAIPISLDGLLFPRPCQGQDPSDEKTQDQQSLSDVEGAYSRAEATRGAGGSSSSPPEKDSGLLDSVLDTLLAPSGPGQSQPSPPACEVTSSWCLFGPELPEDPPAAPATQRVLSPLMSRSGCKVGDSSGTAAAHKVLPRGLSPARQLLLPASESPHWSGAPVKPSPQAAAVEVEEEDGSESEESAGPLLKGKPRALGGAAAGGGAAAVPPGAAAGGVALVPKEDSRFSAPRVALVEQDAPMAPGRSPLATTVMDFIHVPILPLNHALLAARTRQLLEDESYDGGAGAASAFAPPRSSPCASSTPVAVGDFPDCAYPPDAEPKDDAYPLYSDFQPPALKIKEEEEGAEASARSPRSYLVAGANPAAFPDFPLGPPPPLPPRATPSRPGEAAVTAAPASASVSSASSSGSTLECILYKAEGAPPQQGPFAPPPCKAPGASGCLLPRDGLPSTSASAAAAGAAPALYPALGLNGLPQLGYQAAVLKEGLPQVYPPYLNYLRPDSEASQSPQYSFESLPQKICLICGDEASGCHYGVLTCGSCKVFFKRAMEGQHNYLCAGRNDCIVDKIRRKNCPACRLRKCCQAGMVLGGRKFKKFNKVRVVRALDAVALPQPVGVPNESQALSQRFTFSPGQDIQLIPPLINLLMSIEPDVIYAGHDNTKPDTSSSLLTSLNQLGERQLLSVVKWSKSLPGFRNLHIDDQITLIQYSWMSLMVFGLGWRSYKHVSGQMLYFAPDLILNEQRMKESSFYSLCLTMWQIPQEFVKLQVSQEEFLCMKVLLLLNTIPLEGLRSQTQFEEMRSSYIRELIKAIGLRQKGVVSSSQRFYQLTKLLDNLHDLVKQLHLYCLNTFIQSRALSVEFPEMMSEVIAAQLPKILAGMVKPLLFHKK
Source text: U.S. Tox21 Program National Center for Advancing Translational Sciences [NCATS] NIH Chemical Genomics Center [NCGC] U.S. Environmental Protection Agency [EPA] National Institutes of Environmental Health Sciences [NIEHS] National Toxicology Program [NTP] U.S. Food and Drug Administration [FDA] […] Endocrine disrupting chemicals (EDCs) and their interactions with steroid hormone receptors like PR causes disruption of normal endocrine function. To identify the compounds that activate PR signaling, a PR-UAS-bla GripTite cell line i.e. PR-UAS-bla HEK 293T (Invitrogen, Carlsbad, CA, USA) containing a beta-lactamase reporter gene under the control of an Upstream Activator Sequence (UAS) was used to screen Tox21 10K compound library.
Tox21 Assay Protocol Summary: PR-UAS-bla HEK 293T cells were dispensed at 3,000 cells/5 uL of assay medium containing 2% charcoal stripped FBS per well into black wall/clear-bottom 1536-well plates using a Multidrop Combi (ThermoFisher Scientific, Waltham, MA) dispenser. After the assay plates were incubated at a 37C and 5% CO2 for 6hr, 23 nL of compounds dissolved in DMSO, positive controls or DMSO only was transferred to the assay plate by a Pintool station (Kalypsys, San Diego, CA). The plates were incubated at 37C and 5% CO2 for 16hr. Then 1 uL of LiveBLAzer B/G FRET substrate was added using a BioRAPTR FRD (Flying Reagent Dispenser, Aurora Discovery, San Diego, CA). After the plates were incubated at room temperature for 2 hours, fluorescence intensity was measured by an Envision plate reader (PerkinElmer, Shelton, CT).
On the % scale 0 is the no-effect control and ±100 the full control effect.

| SMILES | outcome | activation |
| --- | --- | --- |
| O=C(Nc1ccccc1)OCC(CN1CCCCC1)OC(=O)Nc1ccccc1 (stereo not given) | inactive |  |
| CC[C@H](C)[C@H](N)C(=O)O | inactive |  |
| CC1=CC(=O)/C(=C(/C)O)C(=O)O1 | inactive |  |
| CCOc1cc(OCC)c(C(=O)CCC(=O)O)cc1OCC | inactive |  |
| CC(=O)N(CC(=O)N(C)C)c1ccccc1 | inactive |  |
| OC(CCN1CCCCC1)(c1ccccc1)C1CCCCC1 (stereo not given) | inactive |  |
| O=C(O)Cc1sc(-c2ccccc2)nc1-c1ccc(Cl)cc1 | inactive |  |
| O=C(NN1CCCC1)NS(=O)(=O)c1ccc(Cl)cc1 | inactive |  |
| C#CCOC(=O)[C@@H](C)Oc1ccc(Oc2ncc(Cl)cc2F)cc1 | inactive |  |
| CC(CN)CCCN (stereo not given) | inactive |  |
| Cl/C(=C\n1cncn1)c1ccc(Cl)cc1Cl | inactive |  |
| Cn1c(N)nc2nc[nH]c2c1=O | inactive |  |
| CC(=O)Nc1ccc(/C=N/NC(N)=S)cc1 | inactive |  |
| O=C(O)C(c1ccc(Cl)cc1)c1ccc(Cl)cc1 | inactive |  |
| Cc1cccc(Oc2ccccc2)c1 | inactive |  |
| Cc1cccc(OCCOc2cccc(C)c2)c1 | inactive |  |
| C=CC[N+]1([C@H]2C[C@H]3[C@@H]4CC[C@H]5C[C@H](OC(C)=O)[C@@H](N6CCCCC6)C[C@]5(C)[C@H]4CC[C@]3(C)[C@H]2OC(=O)CC)CCCCC1 | inactive |  |
| CC(=O)O[C@@H]1C(=O)O[C@@H]2[C@H]1OC(=O)[C@@H]2OC(C)=O | inactive |  |
| N#Cc1c(F)cccc1F | inactive |  |
| CCCCC(CC)COCCCN (stereo not given) | inactive |  |

| SMILES | outcome | activation |
| --- | --- | --- |
| O=C(O)c1cccc(N(Cc2cccnc2)c2ccc(OC(F)F)c(OC(F)F)c2)c1 | inactive |  |
| ClC(Cl)(Cl)c1ccc(C(Cl)(Cl)Cl)cc1 | inactive |  |
| C[C@@H](C1=C(CCN(C)C)Cc2ccccc21)c1ccccn1 | inactive |  |
| CC(=O)O[C@H]1C[C@@H]2CC[C@@H]3[C@H](CC[C@@]4(C)[C@H]3C[C@H]([N+]3(C)CCCCC3)[C@@H]4OC(C)=O)[C@@]2(C)C[C@@H]1N1CCCCC1 | inactive |  |
| CC/C(=C\C(=N/O)C(N)=O)C(C)[N+](=O)[O-] (stereo not given) | inactive |  |
| FC(F)(F)C(F)(F)C(F)(F)C(F)(F)C(F)(F)C(F)(F)CCI | inactive |  |
| O=C(NS(=O)(=O)/C=C/c1cccs1)c1ccc(F)cc1Br | inactive |  |
| O=C(/C=C/c1ccc(O)c(O)c1)O[C@@H]1C[C@](O)(C(=O)O)C[C@@H](O)[C@H]1O | inactive |  |
| Cc1ccc(C)o1 | inactive |  |
| COCCOCCOCCOCCOC | inactive |  |
| CCOC(=O)[C@H](CCc1ccccc1)N[C@H]1CCc2ccccc2N(CC(=O)O)C1=O | inactive |  |
| CCN(CC)CCNC(C(=O)OCCC(C)C)c1ccccc1 (stereo not given) | inactive |  |
| Cc1ccc(O)c([C@H](CCN(C(C)C)C(C)C)c2ccccc2)c1 | inactive |  |
| N#Cc1cc2ccccc2c2ccccc12 | inactive |  |
| CCOC(=O)C1=C(C)NC(C)=C(C(=O)OC)C1c1cccc([N+](=O)[O-])c1 (stereo not given) | inactive |  |
| NCCCN(CCO)CCO | inactive |  |
| C=C(C)C(=O)OCCOc1ccccc1 | inactive |  |
| O=C(CCN1CCN2CCCC2C1)N1c2ccccc2Sc2ccc(Cl)cc21 (stereo not given) |  | -2.53% [at 19 µM] |
| CCCCCCCCCC(=O)OCC | inactive |  |
| Cc1ccccn1 | inactive |  |
